In PubChem BioAssay AID1159580 (chemical genetic matrix, 2015):
The whole screen tested about 5,500 compounds, of which about 2,000 (36%) were called active. About 18% were inconclusive and are not listed. Cut-off read from the data, not from the text of the source: active = normalized growth mostly below about 0.91 (no sharp cut-off); inconclusive = no clear call, values can overlap the other calls; inactive = mostly above about 0.92. The list shows a part of the results.

Test: chemical genetic growth profiling, strain panel (AID 1159580);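 note: tested at 20 µM; growth read once vehicle control cultures reached saturation at 30 °C; 1 = growth at the plate median or of vehicle wells; lower values mean less growth of the strain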
Conditions: growth OD

Measured: normalized growth

CCOC([O-])=Nc1c[n+](N2CCOCC2)no1
inactive: S. cerevisiae deletion strains, locus YJR075W, strain HOC1, hits give low values 1.01 | S. cerevisiae deletion strains, locus YKL009W, strain mrt4, hits give low values 1.05 | S. cerevisiae deletion strains, locus YKL068W, hits give low values 0.993 | S. cerevisiae deletion strains, locus YKL085W, strain MDH1 (second series), hits give low values 1.04 | S. cerevisiae deletion strains, locus YKL085W, strain MDH1, hits give low values 1.04 | S. cerevisiae deletion strains, locus YKL160W, strain elf1, hits give low values 0.984 | S. cerevisiae deletion strains, locus YKL190W, strain CNB1, hits give low values 1.01 | S. cerevisiae deletion strains, locus YKR001C, strain vps1, hits give low values 0.976 | S. cerevisiae deletion strains, locus YKR026C, strain gcn3, hits give low values 0.994 | S. cerevisiae deletion strains, locus YKR091W, strain srl3, hits give low values 0.995 | S. cerevisiae deletion strains, locus YLL001W, strain dnm1, hits give low values 0.988 | S. cerevisiae deletion strains, locus YLL026W, hits give low values 0.993 | S. cerevisiae deletion strains, locus YLL041C, strain sdh2, hits give low values 0.988 | S. cerevisiae deletion strains, locus YLR027C, strain aat2, hits give low values 0.997 | S. cerevisiae deletion strains, locus YLR039C, strain RIC1, hits give low values 1.02 | S. cerevisiae deletion strains, locus YLR058C, strain SHM2, hits give low values 1.01 | S. cerevisiae deletion strains, locus YLR102C, strain apc9, hits give low values 0.999 | S. cerevisiae deletion strains, locus YLR113W, strain HOG1, hits give low values 1.01 | S. cerevisiae deletion strains, locus YLR221C, strain rsa3, hits give low values 0.985 | S. cerevisiae deletion strains, locus YLR258W, strain gsy2, hits give low values 0.999 | S. cerevisiae deletion strains, locus YLR262C, strain YPT6 (second series), hits give low values 1.01 | S. cerevisiae deletion strains, locus YLR262C, strain YPT6, hits give low values 1.05 | S. cerevisiae deletion strains, locus YLR268W, strain sec22, hits give low values 0.964 | S. cerevisiae deletion strains, locus YLR320W, strain mms22, hits give low values 0.987 | S. cerevisiae deletion strains, locus YLR330W, strain CHS5, hits give low values 1.01 | S. cerevisiae deletion strains, locus YLR342W, strain FKS1 (second series), hits give low values 1.02 | S. cerevisiae deletion strains, locus YLR342W, strain FKS1, hits give low values 1 | S. cerevisiae deletion strains, locus YLR357W, strain rsc2, hits give low values 0.984 | S. cerevisiae deletion strains, locus YLR370C, strain arc18, hits give low values 0.982 | S. cerevisiae deletion strains, locus YLR371W, strain rom2, hits give low values 0.994 | S. cerevisiae deletion strains, locus YLR384C, strain iki3, hits give low values 0.994 | S. cerevisiae deletion strains, locus YLR418C, strain cdc73, hits give low values 0.993 | S. cerevisiae deletion strains, locus YML016C, strain PPZ1, hits give low values 1.02 | S. cerevisiae deletion strains, locus YML032C, strain rad52, hits give low values 0.984 | S. cerevisiae deletion strains, locus YML120C, strain ndi1, hits give low values 0.994 | S. cerevisiae deletion strains, locus YML124C, strain tub3, hits give low values 1 | S. cerevisiae deletion strains, locus YMR058W, strain fet3, hits give low values 0.995 | S. cerevisiae deletion strains, locus YMR078C, strain ctf18, hits give low values 0.996 | S. cerevisiae deletion strains, locus YMR125W, strain sto1, hits give low values 1.01 | S. cerevisiae deletion strains, locus YMR129W, hits give low values 0.994 | S. cerevisiae deletion strains, locus YMR205C, strain PFK2, hits give low values 0.995 | S. cerevisiae deletion strains, locus YMR223W, strain ubp8, hits give low values 0.998 | S. cerevisiae deletion strains, locus YMR231W, strain pep5, hits give low values 0.994 | S. cerevisiae deletion strains, locus YMR263W, strain SAP30, hits give low values 1.02 | S. cerevisiae deletion strains, locus YMR307W, strain GAS1, hits give low values 1.04 | S. cerevisiae deletion strains, locus YNL067W, strain RPL9B, hits give low values 1 | S. cerevisiae deletion strains, locus YNL071W, strain lat1, hits give low values 1 | S. cerevisiae deletion strains, locus YNL128W, strain TEP1, hits give low values 1.01 | S. cerevisiae deletion strains, locus YNL153C, strain GIM3, hits give low values 1 | S. cerevisiae deletion strains, locus YNL183C, strain NPR1, hits give low values 0.999 | S. cerevisiae deletion strains, locus YNL209W, strain ssb2, hits give low values 0.993 | S. cerevisiae deletion strains, locus YNL233W, strain BNI4, hits give low values 1.02 | S. cerevisiae deletion strains, locus YNL248C, strain rpa49, hits give low values 0.992 | S. cerevisiae deletion strains, locus YNL250W, strain rad50, hits give low values 0.982 | S. cerevisiae deletion strains, locus YNL271C, strain bni1, hits give low values 0.981 | S. cerevisiae deletion strains, locus YNL298W, strain CLA4, hits give low values 0.982 | S. cerevisiae deletion strains, locus YNL307C, strain MCK1, hits give low values 1.01 | S. cerevisiae deletion strains, locus YNL322C, strain KRE1 (second series), hits give low values 0.99 | S. cerevisiae deletion strains, locus YNL322C, strain KRE1, hits give low values 1.01 | S. cerevisiae deletion strains, locus YNR049C, strain mso1, hits give low values 0.988 | S. cerevisiae deletion strains, locus YNR052C, strain pop2, hits give low values 0.989 | S. cerevisiae deletion strains, locus YOL006C, strain TOP1, hits give low values 1.03 | S. cerevisiae deletion strains, locus YOL012C, strain htz1 0.747 | S. cerevisiae deletion strains, locus YOL147C, strain pex11, hits give low values 0.978 | S. cerevisiae deletion strains, locus YOR001W, strain rrp6, hits give low values 1.01 | S. cerevisiae deletion strains, locus YOR061W, strain CKA2, hits give low values 1.02 | S. cerevisiae deletion strains, locus YOR069W, strain VPS5, hits give low values 1.01 | S. cerevisiae deletion strains, locus YOR070C, strain gyp1, hits give low values 0.994 | S. cerevisiae deletion strains, locus YOR080W, strain dia2, hits give low values 0.997 | S. cerevisiae deletion strains, locus YOR083W, strain WHI5, hits give low values 0.988 | S. cerevisiae deletion strains, locus YOR106W, strain vam3, hits give low values 1.01 | S. cerevisiae deletion strains, locus YOR136W, strain idh2, hits give low values 0.993 | S. cerevisiae deletion strains, locus YOR144C, strain elg1, hits give low values 0.991 | S. cerevisiae deletion strains, locus YOR184W, strain ser1, hits give low values 1 | S. cerevisiae deletion strains, locus YOR231W, strain MKK1, hits give low values 1.01 | S. cerevisiae deletion strains, locus YOR265W, strain rbl2, hits give low values 0.991 | S. cerevisiae deletion strains, locus YOR270C, strain vph1, hits give low values 1.04 | S. cerevisiae deletion strains, locus YOR290C, strain snf2, hits give low values 0.992 | S. cerevisiae deletion strains, locus YOR316C, strain cot1, hits give low values 0.998 | S. cerevisiae deletion strains, locus YPL051W, strain arl3, hits give low values 0.995 | S. cerevisiae deletion strains, locus YPL055C, strain LGE1, hits give low values 1.04 | S. cerevisiae deletion strains, locus YPL078C, strain atp4, hits give low values 1 | S. cerevisiae deletion strains, locus YPL106C, strain sse1, hits give low values 0.963 | S. cerevisiae deletion strains, locus YPL240C, strain hsp82, hits give low values 0.981 | S. cerevisiae deletion strains, locus YPL241C, strain CIN2, hits give low values 1.01 | S. cerevisiae deletion strains, locus YPL256C, strain CLN2, hits give low values 1.04 | S. cerevisiae deletion strains, locus YPR119W, strain clb2, hits give low values 0.994 | S. cerevisiae deletion strains, locus YPR141C, strain kar3, hits give low values 0.983 | S. cerevisiae deletion strains, locus YPR163C, strain tif3, hits give low values 0.984 | S. cerevisiae deletion strains, locus YPR167C, strain met16, hits give low values 1 | S. cerevisiae deletion strains, strain wtn01, hits give low values 0.98 | S. cerevisiae strains, strain wild type, hits give low values 1.02
